# Laboratory results from PubChem BioAssay.
# Active and inactive are the calls of the source. Unless noted, no stated cut-off is given here; in the data, active means inhibition above about 80%; inactive means the rest.
# Tests used:
# [1] = LFS_MB_P medulloblastoma growth inhibition, cell-based, chromothripsis tumors, cisplatin or BGB combos (AID 1671449); conditions: LFS_MB_P medulloblastoma cells;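 further: cells exposed for 96 hours; 0% = vehicle DMSO and 100% = killing by high DMSO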
# [2] = HDN33 neuroblastoma growth inhibition, cell-based, chromothripsis tumors, cisplatin or BGB combos (AID 1671450); conditions: HDN33 neuroblastoma cells, stronger effect = higher value;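 further: cells exposed to compound for four days; 0% = vehicle DMSO and 100% = cell killing by high DMSO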
# [3] = ICB984 medulloblastoma cell growth inhibition, synergistic combos for chromothripsis tumors, cisplatin or BGB combos (AID 1671451; call rule not given here;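 further: cells exposed for 96 hours before readout; 0% = vehicle DMSO and 100% = killing by high DMSO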); conditions: ICB984 medulloblastoma cells, drug combinations, stronger effect = higher value
# [4] = LFS_MB_1R medulloblastoma cell growth inhibition, synergistic combos for chromothripsis tumors, cisplatin or BGB combos (AID 1671452); conditions: LFS_MB_1R medulloblastoma cells, stronger effect = higher value;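 further: cells exposed for 96 hours before readout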
# [5] = HTB85 osteosarcoma cell growth inhibition, synergistic combos for chromothripsis tumors, BGB or cisplatin IC20 combos (AID 1671453); conditions: HTB85 osteosarcoma cells, drug combinations, stronger effect = higher value;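 further: cells exposed for 96 hours before readout; 0% = vehicle DMSO and 100% = high DMSO killing control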
# [6] = CRL2098 osteosarcoma cell growth inhibition, synergistic combos for chromothripsis tumors, BGB or cisplatin IC20 combos (AID 1671454); conditions: CRL2098 osteosarcoma cells, drug combinations, stronger effect = higher value;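 further: cells exposed for 96 h before readout; 0% = vehicle DMSO and 100% = killing by high DMSO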
# [7] = HD-MB03 medulloblastoma cell growth inhibition, synergistic combos for chromothripsis tumors, BGB or cisplatin IC20 combos (AID 1671455; in the data active means inhibition above about 83%;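 further: 0% = vehicle DMSO and 100% = high DMSO as cytotoxic control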); conditions: HD-MB03 medulloblastoma cells, stronger effect = higher value
# [8] = UWB1.289 ovarian carcinoma cell growth inhibition, synergistic combos for chromothripsis tumors, BGB or cisplatin combos (AID 1671456); conditions: UWB1.289 ovarian carcinoma cells, stronger effect = higher value;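 further: cells exposed to compound for four days; 0% = vehicle DMSO and 100% = killing by high DMSO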
# [9] = LFS_MB_2R medulloblastoma cell growth inhibition, synergistic combos for chromothripsis tumors, cisplatin combos (AID 1671457); conditions: LFS_MB_2R medulloblastoma cells, stronger effect = higher value;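 further: cells exposed to compound for four days before readout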
# [10] = MDA-MB-436 breast carcinoma cell growth inhibition, synergistic combos for chromothripsis tumors, BGB or cisplatin combos (AID 1671458; call rule not given here;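 further: cells exposed for 96 hours; 0% = vehicle DMSO and 100% = killing by high DMSO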); conditions: MDA-MB-436 breast carcinoma growth inhibition, drug combinations, stronger effect = higher value
# [11] = UWB1.289_BRCA1 ovarian cancer growth, cell-based, BGB or cisplatin combinations (AID 1671459); conditions: UWB1.289 BRCA1 ovarian carcinoma, drug combinations, stronger effect = higher value
# [12] = human astrocyte viability loss, single and combined drugs, cytotoxicity control for chromothriptic childhood tumor combination screen, cell-based, BGB or cisplatin IC20 combos (AID 1671460); conditions: Human astrocytes, drug combinations, stronger effect = higher value;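 further: cells exposed to compounds for 96 hours before viability readout; 0% = vehicle and 100% = killing control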
# [13] = growth inhibition of BT084 medulloblastoma cells, cell-based, ICGC_MB145, cisplatin and BGB IC40 combos (AID 1671461); conditions: drug combinations, stronger effect = higher value;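 further: cells exposed to drugs for 96 hours; 0% = vehicle DMSO and 100% = high DMSO full killing control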
# [14] = growth inhibition of RCMB18 medulloblastoma cells, cell-based, cisplatin and BGB IC40 combos (AID 1671462); conditions: stronger effect = higher value;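 further: cells exposed to compound for four days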
# [15] = growth inhibition of CRL1545 osteosarcoma cells, cell-based, cisplatin and BGB IC20 combos (AID 1671464); conditions: stronger effect = higher value;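 further: cells exposed to compound for 96 hours before readout; 0% = vehicle DMSO and 100% = high DMSO killing control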
# [16] = measured here: combination with BGB IC40, at 0.05 µM
# [17] = measured here: with BGB IC20 combination, at 0.5 µM
# [18] = measured here: with cisplatin IC20 combination, at 0.5 µM
# [19] = measured here: combination with cisplatin, at 0.5 µM
# [20] = measured here: combination with cisplatin, at 5 µM
smiles,measurement,setting,value
COc1cccc2c1C(=O)c1c(O)c3c(c(O)c1C2=O)CC(O)(C(=O)CO)CC3OC1CC(N)C(OC2CCCCO2)C(C)O1 (stereo not drawn),inhibition,"[1]; at 0.5 µM, stronger effect = higher value",-32.3% (inactive)
same,inhibition,"[1]; measured here: combination with BGB IC20, at 0.005 µM",9.11%
same,inhibition,"[1]; measured here: combination with BGB IC40, at 0.005 µM",-11.4%
same,inhibition,[1]; [16],-11.1%
same,inhibition,"[1]; measured here: combination with cisplatin, at 0.5 µM, stronger effect = higher value",-47.4%
same,inhibition,"[1]; measured here: combination with cisplatin, at 5 µM, stronger effect = higher value",110%
same,inhibition,"[2]; BGB combo, at 5 µM",97.2%
same,inhibition,[2]; at 0.5 µM,23.8% (inactive)
same,inhibition,"[2]; cisplatin combo, at 5 µM",99.2%
same,inhibition,[2]; [17],21.1%
same,inhibition,[2]; [18],4.67%
same,inhibition,"[2]; single agent, at 5 µM",99%
same,inhibition,"[3]; BGB IC20 combo, at 0.005 µM",-23.2%
same,inhibition,"[3]; BGB IC40 combo, at 0.005 µM",-47.6%
same,inhibition,"[3]; BGB IC40 combo, at 0.05 µM",94.7%
same,inhibition,[3]; at 0.5 µM,-38.2% (inactive)
same,inhibition,"[3]; cisplatin combo, at 0.05 µM",94.5%
same,inhibition,"[3]; cisplatin combo, at 0.5 µM",-60.7%
same,inhibition,"[3]; cisplatin combo, at 5 µM",-43.3%
same,inhibition,"[3]; measured here: 5 uM single agent, at 5 µM",-14.9%
same,inhibition,[4]; at 0.5 µM,60.2% (inactive)
same,inhibition,[4]; [16],-55.1%
same,inhibition,[4]; [19],53.5%
same,inhibition,[4]; [20],95%
same,inhibition,[5]; at 0.5 µM,56.2% (inactive)
same,inhibition,"[5]; measured here: with BGB IC20, at 0.5 µM",23.4%
same,inhibition,"[5]; measured here: with BGB IC20, at 5 µM",99%
same,inhibition,"[5]; measured here: with cisplatin IC20, at 0.5 µM",91%
same,inhibition,"[5]; measured here: with cisplatin IC20, at 5 µM",99.6%
same,inhibition,"[5]; single agent, at 5 µM",99.2%
same,inhibition,[6]; at 0.5 µM,30.1% (inactive)
same,inhibition,"[6]; measured here: combination with BGB at IC20, at 0.5 µM",85.5%
same,inhibition,"[6]; measured here: combination with cisplatin at IC20, at 0.5 µM",33.2%
same,inhibition,[7]; at 0.5 µM,70.5% (inactive)
same,inhibition,"[7]; measured here: combo with BGB at IC20, at 0.5 µM",69.8%
same,inhibition,"[7]; measured here: combo with cisplatin at IC20, at 0.5 µM",77.2%
same,inhibition,[8]; at 0.5 µM,12.2% (inactive)
same,inhibition,"[8]; measured here: inhibition with BGB combination, at 0.05 µM",26.6%
same,inhibition,"[8]; measured here: inhibition with cisplatin combination, at 0.05 µM",-27.7%
same,inhibition,[9]; at 0.5 µM,-17% (inactive)
same,inhibition,[9]; [19],-2.89%
same,inhibition,[9]; [20],86.3%
same,inhibition,[10]; at 0.5 µM,24.8% (inactive)
same,inhibition,"[10]; measured here: BGB combination, at 0.5 µM",4.22%
same,inhibition,"[10]; measured here: BGB combination, at 5 µM",64.7%
same,inhibition,"[10]; measured here: cisplatin combination, at 0.5 µM",26.1%
same,inhibition,"[10]; measured here: cisplatin combination, at 5 µM",84.5%
same,inhibition,"[11]; BGB combination, concentration series, at 5 µM",94.3%
same,inhibition,[11]; at 0.5 µM,16.1% (inactive)
same,inhibition,"[11]; cisplatin combination, concentration series, at 5 µM",96.5%
same,inhibition,[12]; at 0.5 µM,50% (inactive)
same,inhibition,"[12]; measured here: combo with BGB IC20, at 0.5 µM",42.8%
same,inhibition,"[12]; measured here: combo with cisplatin IC20, at 0.5 µM",39.2%
same,inhibition,[13]; at 0.5 µM,2.98% (inactive)
same,inhibition,"[13]; cisplatin combination, at 0.5 µM",23.2%
same,inhibition,"[13]; cisplatin combination, at 5 µM",-6.21%
same,inhibition,"[13]; measured here: BGB IC40 combination 0.05 uM, at 0.05 µM",-28.8%
same,inhibition,"[13]; single agent, at 5 µM",27%
same,inhibition,[14]; at 0.5 µM,21.9% (inactive)
same,inhibition,"[14]; cisplatin combo, at 5 µM",71.1%
same,inhibition,"[14]; measured here: BGB IC40 combination, at 0.05 µM",-38.8%
same,inhibition,[14]; [19],44.2%
same,inhibition,"[14]; single agent, at 5 µM",71.6%
same,inhibition,[15]; at 0.5 µM,91.3% (active)
same,inhibition,[15]; [17],85.6%
same,inhibition,[15]; [18],94.1%
same,inhibition,"[15]; single agent, at 0.05 µM",-29.5%
same,inhibition,"[15]; single agent, at 5 µM",99.5%
